Drawing on PubChem BioAssay (NCI), this text covers growth for eight molecules.

The panel holds about 83,000 compounds, 20% with a hit somewhere; the sample as a whole holds those more often.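 Assay: single dose, 48 h. Readout: percent growth (0 = no net growth; negative = cell death). Active: <10.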 Values without a mark were called inactive. Active and inactive are the calls of the source.

What all share (assay): NCI-60 one-dose screen, 48 h (100 = growth as untreated, 0 = no growth, -100 = all killed)
The test system of one test is NCI-H23 lung. The settings on record: 10 µM unless noted.
The next test relates to NCI-H226 lung. The settings on record: 10 µM unless noted.
In the next test the test system is NCI-H322M lung. The following applies: 10 µM unless noted.
The test system of another test is HOP-62 NSCLC. The following applies: 10 µM unless noted.
The next test relates to NCI-H460 lung. The settings on record: 10 µM unless noted.
The next test concerns HOP-92 NSCLC. The settings on record: 10 µM unless noted.
The test system of the next test is NCI-H522 lung. The following applies: 10 µM unless noted.
A further test relates to A549/ATCC NSCLC. The settings on record: 10 µM unless noted.
The test system of a further test is 786-0 renal. The following applies: 10 µM unless noted.
The test system of another test is COLO 205 colon. The settings on record: 10 µM unless noted.
A further test concerns DU-145 prostate. The following applies: 10 µM unless noted.
Another test relates to K-562 leukemia. The settings on record: 10 µM unless noted.
In the next test the test system is MALME-3M melanoma. The settings on record: 10 µM unless noted.
The subject of a further test is MDA-MB-231 breast. The following applies: 10 µM unless noted.
The next test deals with RXF 393 renal. The settings on record: 10 µM unless noted.
For a further test, the system named is SF-268 CNS. The settings on record: 10 µM unless noted.
A further test relates to SF-295 CNS. The settings on record: 10 µM unless noted.
The next test deals with SF-539 CNS. The following applies: 10 µM unless noted.
For the next test, the system named is UACC-257 melanoma. The following applies: 10 µM.
In a further test the test system is M14 melanoma. The settings on record: 10 µM unless noted.

As to `Cc1ccc(/C=C/CC(=O)Nc2ccc(C(=O)Nc3ccc(F)cc3N)cc2)cn1`, the growth in the test on NCI-H23 lung is 68.6%; in the test with NCI-H226 lung it was 68.6%; in the test on NCI-H322M lung it was 74.4%; with HOP-62 NSCLC it was 59.1%; in the test with NCI-H460 lung, 72.1%; in the test with HOP-92 NSCLC, 22.6%. Moreover, the growth is 30.4% with NCI-H522 lung; 69.2% in the test on A549/ATCC NSCLC; 75.6% in the test on 786-0 renal; 49.4% in the test on COLO 205 colon; 54.3% with DU-145 prostate; 34% in the test on K-562 leukemia. Moreover, the growth in the test with MALME-3M melanoma was 41.4%; in the test with MDA-MB-231 breast it was 69.3%; with RXF 393 renal it was 74.5%; with SF-268 CNS, 60.4%; with SF-295 CNS, 69.7%; in the test on SF-539 CNS, 55.9%. Besides, the growth is 52.4% in the test on UACC-257 melanoma and 56.7% in the test with M14 melanoma.
As for `IP(CCCSc1n(Cc2ccc3ccccc3c2)c(-c2ccccc2)c(-c2ccccc2)[n+]1Cc1ccc2ccccc2c1)(c1ccccc1)(c1ccccc1)c1ccccc1`, the growth in the test on NCI-H23 lung was 26.3%; in the test with NCI-H226 lung, 78.8%; with NCI-H322M lung, 63.5%; with HOP-62 NSCLC, 31.2%; in the test with NCI-H460 lung, 22.8%; with HOP-92 NSCLC, -1.48% (active). Besides, the growth with NCI-H522 lung was 8.1% (active); in the test on A549/ATCC NSCLC, 26.7%; in the test with 786-0 renal, 87.2%; in the test on COLO 205 colon it was -9.45% (active); in the test on DU-145 prostate it was 34.7%; with K-562 leukemia, 25.3%. Further, the growth in the test with MALME-3M melanoma was 14.6%; in the test on MDA-MB-231 breast, 32.5%; with RXF 393 renal it was 99.7%; in the test on SF-268 CNS, 23.8%; in the test on SF-295 CNS, 31.8%; with SF-539 CNS it was 35.3%. Moreover, the values for the growth in the test with UACC-257 melanoma and in the test with M14 melanoma were 4.7% (active) and 51.5%, respectively.
As for `O=C(/C=C1\C=CN(CCCCF)c2ccccc21)n1ccc2ccccc21`, the growth in the test on NCI-H23 lung is 98.5%; in the test on NCI-H226 lung it was 91.9%; in the test with NCI-H322M lung, 93.3%; with HOP-62 NSCLC, 93%; in the test with NCI-H460 lung, 113%; in the test with HOP-92 NSCLC, 90.9%. Further, the growth with NCI-H522 lung was 94.7%; in the test with A549/ATCC NSCLC it was 104%; in the test with 786-0 renal, 107%; in the test with COLO 205 colon it was 96.6%; with DU-145 prostate, 127%; in the test with K-562 leukemia it was 104%. The growth in the test with MALME-3M melanoma is 100%; in the test on MDA-MB-231 breast, 94.9%; in the test with RXF 393 renal, 126%; in the test with SF-268 CNS, 121%; in the test on SF-295 CNS, 106%; in the test on SF-539 CNS, 98.8%. The growth with UACC-257 melanoma was 110%; with M14 melanoma, 101%.
Consider `O=C1NC(=O)/C(=C/c2ccc(OCc3cc4ccccc4nc3Cl)cc2)S1`, for which the growth in the test with NCI-H23 lung is 87.1%; in the test with NCI-H226 lung it was 101%; in the test with NCI-H322M lung, 103%; in the test with HOP-62 NSCLC, 105%; in the test with NCI-H460 lung, 101%; with HOP-92 NSCLC, 78.6%. The growth in the test on NCI-H522 lung is 79.8%; in the test on A549/ATCC NSCLC, 99.6%; in the test with 786-0 renal, 93.7%; with COLO 205 colon, 122%; in the test on DU-145 prostate it was 100%; in the test on K-562 leukemia, 75.2%. In addition, the growth in the test on MALME-3M melanoma is 103%; in the test with MDA-MB-231 breast, 88.2%; in the test on RXF 393 renal it was 111%; in the test with SF-268 CNS, 110%; in the test with SF-295 CNS it was 96.4%; in the test on SF-539 CNS, 104%. For the same molecule, the results for the growth with UACC-257 melanoma and in the test on M14 melanoma were 98% and 104%, respectively.
As for `CN1C(=O)/C(=C/C=C/c2ccco2)SC1=S`, the growth is 75.7% in the test on NCI-H23 lung; 70.1% in the test on NCI-H226 lung; 88.8% with NCI-H322M lung; 93.8% with HOP-62 NSCLC; 99.1% with NCI-H460 lung; 98.9% in the test on HOP-92 NSCLC. For the same molecule, the growth with NCI-H522 lung is 71.3%; with A549/ATCC NSCLC it was 72%; in the test on 786-0 renal, 84.9%; in the test on COLO 205 colon, 94.3%; with DU-145 prostate, 101%; in the test with K-562 leukemia, 77.7%. Further, the growth is 36% with MALME-3M melanoma; 86.8% in the test with MDA-MB-231 breast; -20.9% (active) with RXF 393 renal; 91.2% with SF-268 CNS; 101% in the test on SF-295 CNS; 84.7% in the test on SF-539 CNS. In addition, the growth was 88.1% in the test with UACC-257 melanoma and 45% in the test on M14 melanoma.
With `C#C[C@]1(O)CC[C@H]2[C@@H]3CC=C4c5sc(Nc6cc(Cl)ccn6)nc5CC[C@]4(C)[C@H]3CC[C@@]21C`, the growth with NCI-H23 lung is 35.4%; in the test on NCI-H226 lung, 22.9%; in the test with NCI-H322M lung, 59.3%; with HOP-62 NSCLC, 14.1%; in the test on NCI-H460 lung, 13.5%; in the test with HOP-92 NSCLC it was 18.4%. Also, the growth in the test on NCI-H522 lung was 30.2%; with A549/ATCC NSCLC, 37.5%; with 786-0 renal, -70.8% (active); with COLO 205 colon it was 21.2%; in the test with DU-145 prostate, 42.5%; with K-562 leukemia, 7.33% (active). In addition, the growth with MALME-3M melanoma is -21.9% (active); in the test with MDA-MB-231 breast it was 32.6%; in the test with RXF 393 renal, -52.8% (active); in the test with SF-268 CNS it was 10.7%; in the test on SF-295 CNS, -68.7% (active); in the test with SF-539 CNS, -53.2% (active). Moreover, the growth in the test on UACC-257 melanoma is -35.3% (active); in the test on M14 melanoma, -51.8% (active).
For the molecule `C/C(=C(/c1ccc(O)cc1)c1ccc(OCCN(C)C)cc1)c1ccc(Cl)cc1`, the growth with NCI-H23 lung is 56.8%; in the test on NCI-H226 lung, 89.4%; in the test on NCI-H322M lung, 48%; in the test on HOP-62 NSCLC it was 67.4%; in the test on NCI-H460 lung, 15%; with HOP-92 NSCLC, 32.5%. The growth is 57.8% in the test on NCI-H522 lung; 56.4% with A549/ATCC NSCLC; 50.2% with 786-0 renal; -88.7% (active) in the test with COLO 205 colon; 65.2% in the test on DU-145 prostate; 0.0711% (active) in the test with K-562 leukemia. For the same molecule, the growth in the test with MALME-3M melanoma was -47.9% (active); with MDA-MB-231 breast, 31.1%; with RXF 393 renal it was 30.3%; with SF-268 CNS it was 61.8%; in the test on SF-295 CNS, 80.9%; with SF-539 CNS, -18.4% (active). Further, the growth with UACC-257 melanoma is -66.6% (active); in the test with M14 melanoma it was -70.7% (active).
Consider `Cc1cn(-c2cc(NC(=O)c3cncc(C#Cc4cnc5ccc(OCCCS(C)(=O)=O)nn45)c3)cc(C(F)(F)F)c2)cn1`, for which the growth with NCI-H23 lung was -5.32% (active); with NCI-H226 lung, 4.42% (active); in the test with NCI-H322M lung it was 24.4%; in the test on HOP-62 NSCLC, 25.5%; in the test with NCI-H460 lung, 18.6%; with HOP-92 NSCLC it was -34.5% (active). Moreover, the growth is 3.59% (active) with NCI-H522 lung; 48% with A549/ATCC NSCLC; 12.4% with 786-0 renal; -30.3% (active) in the test with COLO 205 colon; 12.6% in the test with DU-145 prostate; 11% with K-562 leukemia. Further, the growth in the test with MALME-3M melanoma was 11.7%; in the test on MDA-MB-231 breast, 14.4%; with RXF 393 renal, -74.5% (active); in the test with SF-268 CNS, -5.33% (active); in the test with SF-295 CNS it was 54.6%; in the test on SF-539 CNS, 6.3% (active). The growth is 64.4% with UACC-257 melanoma and 18% with M14 melanoma.
